In the library only some 1.2% were active in any assay of this set; here they are far more common.
PGK inhibitor – blocks T. brucei phosphoglycerate kinase; actives 0.043% (n = 380,000); Potency, µM (titrated, usually from 57.5 µM), inactives show top-dose activity change, negative = inhibition, usual class: inhibitors; P07378; PGK/GAPDH coupled, Kinase-Glo luminescence, 60 min; further: potency means the concentration at half of the fitted maximal effect; nearly all actives have a fitted effect of over 60% in size
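Recombinant glycosomal PGK reaction used 1,3-bisphosphoglycerate generated in-well by GAPDH (100nM final) in 100mM TEA pH 7.6, 5mM MgCl2, 0.01% Tween-20. After 60 minutes at room temperature, ATP was read by Kinase-Glo Plus luminescence end-point.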
RGS12 GoLoco inh – RGS12 GoLoco-Gai1 interaction inhibition; P63096; Gai1:RGS12 GoLoco peptide FP, rhodamine, 10 min; Potency, µM (titrated, usually from 61.6 µM), without a hit: at the top dose activity, negative = inhibition, hits mostly inhibitors; actives 0.44% (n = 230,000); AID 880; active means well fitted inhibition curve with a large enough effect, not every such curve was filed as active; inactive means no such curve, though single readings can be large or run the other way; further: potency means the concentration at half of the fitted maximal effect; nearly all actives have a fitted effect of over 30% in size
Target sequence (P63096 whole entry, looked up): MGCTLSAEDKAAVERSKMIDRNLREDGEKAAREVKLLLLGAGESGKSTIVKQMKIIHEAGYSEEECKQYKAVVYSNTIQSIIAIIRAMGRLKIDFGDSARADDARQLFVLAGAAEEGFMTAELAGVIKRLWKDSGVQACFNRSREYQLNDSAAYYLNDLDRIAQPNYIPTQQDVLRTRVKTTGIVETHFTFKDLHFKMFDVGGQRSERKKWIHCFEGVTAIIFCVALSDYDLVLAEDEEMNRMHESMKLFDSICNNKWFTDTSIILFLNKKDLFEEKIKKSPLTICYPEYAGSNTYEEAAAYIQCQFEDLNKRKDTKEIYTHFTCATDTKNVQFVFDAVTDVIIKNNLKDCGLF
Pin1 inhibitor – blocks the human prolyl isomerase Pin1 | actives 0.009% (n = 390,000) | Pin1 FP peptide displacement, HiFluor488, 10 min | Potency, µM (doses to about 115 µM), for the others: at the top dose activity, negative = inhibition, most hits filed as inhibitors; active means well fitted inhibition curve with a large enough effect in the polarisation, with a control signal flat, not every such curve was filed as active; inconclusive means small, poorly fitted or top-dose-only effect, or effect the other way, or a change in a side signal; inactive means no such curve, though single readings can be large or run the other way; the % refers to the polarisation; further: potency means the concentration at half of the fitted maximal effect
Target sequence (Q13526 whole entry, looked up): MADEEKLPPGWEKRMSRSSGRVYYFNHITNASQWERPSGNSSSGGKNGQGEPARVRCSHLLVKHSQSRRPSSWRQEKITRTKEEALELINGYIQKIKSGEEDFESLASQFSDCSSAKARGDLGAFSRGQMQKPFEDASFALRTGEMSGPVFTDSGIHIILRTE
PI4K2A inh – blocks human PI4K2A kinase activity | Q9BTU6 | purified PI4K2A, ADP-Glo luminescence, 1 h; stronger effect = lower value | activity change, negative = inhibition, % at 76.9 µM | actives 0.13% (n = 420,000); in the data active means activity change below about -50%; inconclusive means mostly about -30% to -49%;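 further: -100% = wells without enzyme as full effect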
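ADP-Glo luminescence measured ADP generated by PI4K2A enzyme (4 ug/mL before mixing) with 1.2 mM PI substrate (pre-mix) and 300 microM ATP (pre-mix). Tris pH7.5 buffer with MgCl2, Triton X-100; 1 h reaction at ambient temperature.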
PI5P4Ka inh – PI5P4K alpha (human) kinase inhibition | P48426 | PI5P4Kalpha enzyme, ADP-Glo luminescence, 60 min; stronger effect = lower value | max response, % | actives 1.2% (n = 330,000) | AID 652105; active means max response of -50% or lower; inconclusive means between -30% and -50%; inactive means -30% or higher; further: value at the top dose of about 77 µM
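Controls without substrate or without enzyme flank wells where PI5P4Kalpha converts substrate using 5 microM ATP (final). Incubation lasts 60 minutes at room temperature; ADP formed is read by ADP-Glo luminescence.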
GCN5L2 inh – GCN5L2 (KAT2A) acetyltransferase inhibition; Q92830; GCN5L2 HAT assay, ThioGlo1 CoA-SH fluorescence; Potency, µM (top dose mostly 58.9 µM), without a hit: at the top dose activity change, negative = inhibition, usual class: inhibitors; actives 0.21% (n = 390,000); further: potency means the concentration at half of the fitted maximal effect
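Titration-based screen in which CoA formation is detected via maleimide probe ThioGlo1 (50uM) turning fluorescent on thiol reaction; substrates H3(1-25) 75uM and acetyl-CoA 70uM, GCN5L2 20nM, 20 min incubation at room temperature.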
Starred values were filed as active, the others as inactive. Unless noted, the call rests on the fitted dose curve; in most records, active means well fitted curve in the direction sought with a large enough effect; inconclusive means small, poorly fitted or top-dose-only effect, or another doubt; inactive means no such curve, though single readings can be large; an effect the other way counts as inactive or inconclusive. Unless noted, on the % scale 0 is the no-effect control and ±100 the full control effect.

`CCCCN1CN=C(Nc2nc3ccccc3o2)NC1` gave PGK inhibitor inactive, RGS12 GoLoco inh 1%, Pin1 inhibitor 7%, PI4K2A inh -1 and GCN5L2 inh 2%.
Screening O=C(C[n+]1ccc(CCSc2ccc(F)cc2)cc1)c1ccccc1 returned PGK inhibitor 6%, RGS12 GoLoco inh 90%, Pin1 inhibitor inconclusive, PI4K2A inh -18, PI5P4Ka inh -53* and GCN5L2 inh -17%.
OCCCc1nc2n(n1)C(c1ccccc1Cl)C=C(c1cccs1)N2 (stereo unspecified) was read as PGK inhibitor 3%, RGS12 GoLoco inh -6%, Pin1 inhibitor inconclusive, PI4K2A inh -6 and GCN5L2 inh inconclusive.
COc1ccccc1N1CCN(Cc2cc(=O)c(OCC(=O)NC3CCCC3)co2)CC1 was read as PGK inhibitor -6%, Pin1 inhibitor 1%, PI4K2A inh 0, PI5P4Ka inh -1 and GCN5L2 inh -4%.
For O=Cc1cccc(OC(=O)/C=C/c2ccco2)c1 the results were PGK inhibitor inconclusive, PI4K2A inh -12, PI5P4Ka inh -98* and GCN5L2 inh inconclusive.
For Cc1nc(NCc2ccccc2)c2nc(-c3ccccc3)n(CCCN(C)C)c2n1 the results were RGS12 GoLoco inh -3%.
`Cc1ccc(C(=O)O/N=C(\N)c2ccccn2)c(Cl)c1` gave PGK inhibitor inconclusive, Pin1 inhibitor -9%, PI4K2A inh -70*, PI5P4Ka inh -62* and GCN5L2 inh -3%.
O=c1c2cc([N+](=O)[O-])cc([N+](=O)[O-])c2[nH]n1-c1ccccc1 was read as PGK inhibitor inconclusive, Pin1 inhibitor inconclusive, PI4K2A inh inconclusive, PI5P4Ka inh -98* and GCN5L2 inh -7%.
`CCS(=O)(=O)c1nc(S(=O)(=O)c2ccc(Cl)cc2)c(NCc2ccccc2Cl)s1` gave PGK inhibitor -9%, Pin1 inhibitor 12%, PI4K2A inh -3 and GCN5L2 inh 0%.
Screening Nc1nnc(-c2cn(-c3ccccc3)nc2-c2ccccc2)o1 returned PGK inhibitor -3%, RGS12 GoLoco inh 5%, Pin1 inhibitor inconclusive, PI4K2A inh 5 and GCN5L2 inh -2%.
Screening CCCN(CCC)C1=CC(=[N+]2CCCC2)CC(C)(C)C1 returned PGK inhibitor -2%, RGS12 GoLoco inh 7.9µM*, Pin1 inhibitor -3%, PI4K2A inh -1, PI5P4Ka inh -12 and GCN5L2 inh -15%.
Screening Cc1cc(C)c(OCC(=O)N(Cc2ccccc2)C2CCS(=O)(=O)C2)c(C)c1 (stereo unspecified) returned PGK inhibitor -7%, Pin1 inhibitor -3%, PI4K2A inh -2, PI5P4Ka inh 2 and GCN5L2 inh 0%.
`O=C(NN1C(=O)/C(=C\c2ccc(O)c([N+](=O)[O-])c2)SC1=S)c1ccccc1Cl` gave PGK inhibitor -8%, RGS12 GoLoco inh 190%, Pin1 inhibitor inconclusive, PI4K2A inh -9, PI5P4Ka inh -78* and GCN5L2 inh -8%.
For COc1ccccc1-n1cnnc1SCC(=O)NCc1cccs1 the results were PGK inhibitor -10%, RGS12 GoLoco inh -10%, Pin1 inhibitor -5%, PI4K2A inh -12, PI5P4Ka inh -4 and GCN5L2 inh -1%.
`COc1ccc(NC(=S)NC(NC(=O)/C=C/c2ccccc2)C(Cl)(Cl)Cl)cc1` (stereo unspecified) gave PGK inhibitor inactive, RGS12 GoLoco inh 0%, Pin1 inhibitor 5%, PI4K2A inh -3, PI5P4Ka inh 3 and GCN5L2 inh 1µM*.
`C=CCn1c(=O)c(CCC(=O)Nc2ccc(N3CCOCC3)cc2)nc2cc(C(F)(F)F)ccc21` gave PGK inhibitor -2%, PI4K2A inh -2, PI5P4Ka inh -53* and GCN5L2 inh 2%.
CCOC(=O)/C(C#N)=C\c1ccc(OC)c(OC)c1 was read as PGK inhibitor -12%, RGS12 GoLoco inh 12%, Pin1 inhibitor -1%, PI4K2A inh 5, PI5P4Ka inh 2 and GCN5L2 inh -13%.
